FEN1 inhibitor: blocks human flap endonuclease 1; P39748; Recombinant FEN1 flap cleavage, fluorescence, 15 min; Potency, µM (doses to about 114 µM), for the others: top-dose activity change, negative = inhibition, most hits filed as inhibitors; 390,000 compounds, 0.35% hits; further: potency means the concentration at half of the fitted maximal effect; on the % scale 0 is the no-effect control and ±100 the full control effect; nearly all actives have a fitted effect of over 65% in size
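Nuclease activity of 10 nM FEN1 was measured after 15 min of room-temperature exposure to titrated compounds, by adding 50 nM flap substrate and reading plates at 0 and 15 min.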
Pol eta inh-1: inhibitors of human DNA polymerase eta. recombinant Pol eta, fluorescent DNA replication assay. 390,000 compounds, 1.2% hits. AID 588591. Q9Y253. Potency, µM (highest dose often 114 µM), without a hit: at the top dose activity change, negative = inhibition, usual class: inhibitors; further: potency means the concentration at half of the fitted maximal effect; on the % scale 0 is the no-effect control and ±100 the full control effect
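Fluorescent replication assay: 50 nM final substrate added after a 15 min room-temperature compound preincubation with 10 nM enzyme. Signal taken at 0 min and again at 10 min.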
Pol beta inh-1: inhibitors of human DNA polymerase beta; Potency, µM (top dose mostly 114 µM), without a hit: at the top dose activity change, negative = inhibition, usual class: inhibitors; 340,000 compounds, 1.3% hits; Pol beta primer extension/strand displacement, fluorescence kinetic; further: potency means the concentration at half of the fitted maximal effect; on the % scale 0 is the no-effect control and ±100 the full control effect
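Enzyme-only controls used 10 nM Pol beta; buffer lacking enzyme served as negative control. Compound preincubated 15 min, then 50 nM substrate added; 0 and 10 min reads at room temperature.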
WRN inhibitor: inhibitors of human WRN helicase | 360,000 compounds, 0.46% hits | AID 651768 | Potency, µM (top dose mostly 114 µM), for the others: at the top dose activity change, negative = inhibition, most hits filed as inhibitors | Q14191 | WRN helicase unwinding, fluorescent forked duplex, kinetic; further: potency means the concentration at half of the fitted maximal effect; on the % scale 0 is the no-effect control and ±100 the full control effect; nearly all actives have a fitted effect of over 55% in size
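WRN at 20 nM final preincubated with compound 15 min at room temperature; reaction started with 100 nM fluorophore/quencher forked duplex oligonucleotide and 2 mM ATP final. Unwinding followed kinetically by red fluorescence (ex 525, em 598 nm).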
Pol iota inh: DNA polymerase iota (human) inhibition; Q9UNA4; Pol iota fluorescent replication assay, 10 min; Potency, µM (highest dose often 115 µM), without a hit: top-dose activity, negative = inhibition, hits mostly inhibitors; 390,000 compounds, 1% hits; further: potency means the concentration at half of the fitted maximal effect
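Pol iota at 10 nM preincubated 15 min with compounds at room temperature; reaction started with fluorescent substrate, 50 nM final. Fluorescence read kinetically at 0 and 10 min; buffer-only wells as negative control.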
Pol kappa inh-1: blocks human DNA polymerase kappa activity; Q9UBT6; purified Pol kappa, fluorescent DNA synthesis assay, 10 min; Potency, µM (doses to about 107 µM), without a hit: at the highest dose activity, negative = inhibition, usual class: inhibitors; 400,000 compounds, 0.53% hits; further: potency means the concentration at half of the fitted maximal effect; on the % scale 0 is the no-effect control and ±100 the full control effect
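Enzyme at 10 nM met test compounds for 15 min at room temperature. Substrate addition (50 nM final) began the reaction, which was monitored by fluorescence at 0 and 10 min.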
Pol beta inh-2: Validate hits inhibiting human DNA polymerase beta. Potency, µM, actives largely listed as inhibitors. Pol beta primer extension/strand displacement, fluorescence kinetic. shares compounds with Pol beta inh-1. 250 compounds, 87% hits; calls by dose curve; further: potency means the concentration at half of the fitted maximal effect
Klenow inh: counter-screen for DNA polymerase beta inhibitors: Klenow fragment inhibition; shares compounds with Pol beta inh-1; Klenow exo- polymerase counter-screen, fluorescent DNA substrate; activity change, negative = inhibition, % at 57.1 µM; 250 tested, under 10 active; AID 540300
HIV RT inh: inhibits HIV-1 reverse transcriptase in counter-screen. shares compounds with Pol beta inh-1. HIV-1 RT polymerase activity, counter-screen. activity % (negative = inhibition, positive = activation), % at 57.1 µM. 250 tested, under 10 active
POLB inh gel: validation of human DNA polymerase beta inhibitors; shares compounds with Pol beta inh-1; radiolabeled primer extension gel assay, phosphorimager; inhibition, % at 10 µM; 110 compounds, 91% hits; AID 540325;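 active means inhibition at 10 µM of 30% or more; inconclusive means no clear call, values can overlap the other calls; inactive means inhibition at 10 µM under 30%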
POLI cherry-pick: Inhibitors of human DNA polymerase iota, confirmation | shares compounds with Pol kappa inh-1 | Pol iota primer extension, TAMRA/BHQ fluorescence | Potency, µM, actives largely listed as inhibitors | 1,500 compounds, 77% hits; further: potency means the concentration at half of the fitted maximal effect
Pol kappa inh-2: Pol kappa (human) inhibition, cherry-pick confirmation; shares compounds with Pol eta inh-1; purified Pol-kappa, fluorescent strand-displacement substrate; Potency, µM, usual class: inhibitors; 920 compounds, 76% hits; AID 720501; further: potency means the concentration at half of the fitted maximal effect
Pol eta inh-2: confirmation of human DNA polymerase eta inhibitors; shares compounds with Pol eta inh-1; AID 720502; 2,600 compounds, 64% hits; Pol eta primer extension, TAMRA/BHQ fluorescence, 10 min; Potency, µM, usual class: inhibitors; further: potency means the concentration at half of the fitted maximal effect
The depositor's hits bear a star; ? = inconclusive; · = no result shown; [ ] = remark or other dose. Hits are enriched below; roughly 2.4% of the tested compounds scored in any of these assays. Unless noted, the call rests on the fitted dose curve; in most records, active means well fitted curve in the direction sought with a large enough effect; inconclusive means small, poorly fitted or top-dose-only effect, or another doubt; inactive means no such curve, though single readings can be large; an effect the other way counts as inactive or inconclusive.

SMILES | FEN1 inhibitor | Pol eta inh-1 | Pol beta inh-1 | WRN inhibitor | Pol iota inh | Pol kappa inh-1 | Pol beta inh-2 | Klenow inh | HIV RT inh | POLB inh gel | POLI cherry-pick | Pol eta inh-2 | others
Cc1ccc(NC(=O)c2c3c(nc4ccccc24)CCC3)cc1S(=O)(=O)N(C)C | -6% | ? | 10µM* | -3%[11.6 µM] | 22µM* | 79µM* | 35* | -16 | 45 | 89* | · | ?
Cc1ccc(/C=C/C(=O)N2CCc3ccccc32)o1 | -18% | 8.9µM* | 13µM* | ? | 35µM* | ? | 18* | -3 | 20 | · | 67* | 67*
O=C(Cc1ccc(S(=O)(=O)N2CCOCC2)s1)Nc1nc2c(s1)CCCC2 | ? | 4µM* | 7.1µM* | 35µM* | ? | 18µM* | 28* | -36 | 28 | 99* | 34* | 30* | Pol kappa inh-2=21*
Cc1nc2ccc(N)cc2c(=O)n1Cc1ccc(Cl)cc1 | 2% | 4% | -8% | -17% | 12% | -17% | · | · | · | · | · | ·
CCC1=NN2C(=N)/C(=C/c3ccc(OS(=O)(=O)c4ccc(C)cc4)c(OC)c3)C(=O)N=C2S1 | -8% | ? | ? | -10%[11.6 µM] | ? | -30% | · | · | · | · | · | ?
Cc1ccc2c(c1)c1c(c(=O)n(Cc3ccccc3)c(=O)n1Cc1cccc(C(F)(F)F)c1)n2C | 1% | -17% | 6% | · | 21% | -3% | · | · | · | · | · | ·
CC(=O)Nc1cccc(NC(=O)CSc2nnc(NC(=O)c3ccco3)s2)c1 | -7% | ? | 12% | -36% | 6% | 0% | · | · | · | · | · | ·
Cc1cc2c(cc1C)-n1nnnc1C(N1CCCNCC1)C(=O)N2 (centres undefined) | · | · | · | -1% | · | · | · | · | · | · | · | ·
C=C(C)CC1N(c2cccc(OC)c2)C(=O)C2C(C(=O)O)C3C=CC21O3 (centres undefined) | -15% | -9% | 38% | -4% | -22% | -3% | · | · | · | · | · | ·
CC(=O)OC1C[C@]2(C)C(C(C)=O)CCC2C2CCC3=CC(=O)CC[C@@]3(C)C12 (some centres undefined) | · | · | · | · | · | -8%[60.1 µM] | · | · | · | · | · | ·
Cc1nc(N2CCCC2)c2c(C(=O)Nc3cccc(Cl)c3C)c(C)oc2n1 | 11% | -12% | 0% | · | -3% | -12% | · | · | · | · | · | ·
CCCc1cc(=O)oc2cc(C)c(CN3CCCC3)c(O)c12 | 50µM* | 22µM* | 6.3µM* | 40µM* | 5µM* | 20µM* | 25* | -25 | 23 | 5 | · | 67*
c1coc(-c2nnc3sc(Cc4cccs4)nn23)c1 | 56µM* | 28µM* | 13µM* | 45µM* | 7.9µM* | 20µM* | 22* | -10 | 38 | 36* | ? | ?
CCCSc1nnc(NC(=O)c2sc3nc(-c4cccs4)ccc3c2N)s1 | ? | 79µM* | 18µM* | ? | ? | -17% | 13* | -7 | 4 | · | ? | 60* | Pol kappa inh-2=19*

Source: PubChem BioAssay
